A selection: hits, their analogues and other compounds. The true share with any hit is near 4%.
Mtb betalactam – beta-lactam sensitization of Mtb H37Rv; 330,000 tested, 0.27% active; M. tuberculosis H37Rv growth with meropenem, percent inhibition; inhibition, % at 25 µM; call rule not given here;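 further: growth measured after seven days incubation then overnight dye step; 0% = bacteria only wells and 100% = bacteria with antibiotic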
Rv3671c protease – inhibitors of M. tuberculosis serine protease Rv3671c | inhibition, % at 5.96 µM | P9WHR9 | 320,000 tested, 0.048% active; in the data active means inhibition above about 38%;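 further: extracellular domain of Rv3671c used as enzyme; 0% = enzyme with DMSO and 100% = no enzyme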
Target sequence (P9WHR9 whole entry, looked up, the tested form may be a part): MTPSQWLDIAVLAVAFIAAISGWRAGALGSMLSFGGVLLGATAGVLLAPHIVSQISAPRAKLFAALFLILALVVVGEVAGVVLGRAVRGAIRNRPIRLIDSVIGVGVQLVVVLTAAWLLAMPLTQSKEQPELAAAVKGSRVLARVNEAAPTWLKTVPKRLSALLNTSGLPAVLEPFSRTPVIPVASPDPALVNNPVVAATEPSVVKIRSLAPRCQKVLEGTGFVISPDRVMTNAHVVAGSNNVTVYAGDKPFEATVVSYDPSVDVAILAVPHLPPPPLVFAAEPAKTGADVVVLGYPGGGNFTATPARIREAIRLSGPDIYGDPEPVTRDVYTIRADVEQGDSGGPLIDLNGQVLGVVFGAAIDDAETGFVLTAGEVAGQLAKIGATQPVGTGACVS
Mtb FBA inh – Mtb fructose-bisphosphate aldolase inhibition; P9WQA3; purified M. tuberculosis FBA, fluorescence read-out; inhibition, % at 1 µM; 360,000 tested, 2.3% active; in the data active means inhibition above about 27%;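 further: 0% = vehicle and 100% = reference inhibitor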
UGM FP inh – Mtb UDP-galactopyranose mutase inhibition; purified UGM, fluorescence polarization probe displacement; inhibition, % at 10 µM; 320,000 tested, 0.06% active; AID 504406; in the data active means inhibition above about 10%, passing the limit was not always enough
GDH-TPI counter – GDH-TPI coupled enzyme inhibition counter-screen; GDH-TPI coupled enzyme counterscreen, NADH absorbance; inhibition, % at 4.8 µM; 360,000 tested, 1.2% active; AID 588335; in the data active means inhibition above about 30%;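 further: 0% = DMSO wells and 100% = wells lacking the enzyme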
RecA intein inh – inhibitors of M. tuberculosis RecA intein splicing | AID 2221 | inhibition, % (test concentration not listed) | cell-free RecA intein splicing, fluorescence | 290,000 tested, 0.75% active; in the data active means inhibition above about 30%;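 further: 0% = vehicle wells and 100% = reference inhibitor control wells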
Starred values were filed as active, the others as inactive.

For O=C1c2cc([N+](=O)[O-])ccc2-c2ncccc21 the results were Mtb betalactam -5, Rv3671c protease -5, Mtb FBA inh 0, UGM FP inh 1, GDH-TPI counter 9 and RecA intein inh 46*.
Cn1c(=O)c2cc(NC(=O)CCc3cccnc3)ccc2n1Cc1cccc(C(F)(F)F)c1 was read as Mtb FBA inh 141* and GDH-TPI counter 5.
O=C(Cn1cc(C(=O)c2ccccc2F)c2ccccc21)NC1CC1 was read as Mtb betalactam 3, Rv3671c protease -1, Mtb FBA inh -1, UGM FP inh 0 and GDH-TPI counter 7.
Screening O=C(O)C(Oc1ccc2c(-c3ccccc3)cc(=O)oc2c1)c1ccccc1 (centres undefined) returned Mtb betalactam -4, Rv3671c protease 5, Mtb FBA inh 0, UGM FP inh 1, GDH-TPI counter 10 and RecA intein inh -5.
`CCCCc1cc(=O)oc2c(C)c(OCC(=O)N3CCCC3)ccc12` gave Mtb betalactam 2, Rv3671c protease -1, Mtb FBA inh 24, UGM FP inh -3, GDH-TPI counter 8 and RecA intein inh 1.
Screening Cc1ccccc1C(=O)NC(NC(=O)c1ccccc1C)c1cccc([N+](=O)[O-])c1 returned Mtb betalactam 1, Rv3671c protease -3, Mtb FBA inh -1, GDH-TPI counter -3 and RecA intein inh -2.
Screening N=c1nc(-c2ccccc2)ccn1O returned Mtb betalactam 1, Rv3671c protease -2, Mtb FBA inh -15, UGM FP inh 4, GDH-TPI counter 39* and RecA intein inh -1.
`Cc1c(NC(=S)N/N=C\c2ccccc2O)c(=O)n(-c2ccccc2)n1C` gave Mtb betalactam -2, Rv3671c protease 7, Mtb FBA inh 8, UGM FP inh 1, GDH-TPI counter 31* and RecA intein inh -11.
`CCN(CC)CCNc1c2c(c(C#N)c3nc4ccccc4n13)CCCC2` gave Mtb betalactam -4, Rv3671c protease 2, Mtb FBA inh 11, UGM FP inh -1, GDH-TPI counter 10 and RecA intein inh -81.
Screening COCc1cc(C)nc(N/N=C/c2ccc(-c3ccc(C(=O)O)c(Cl)c3)o2)c1C#N returned Mtb betalactam 0, Rv3671c protease -1, UGM FP inh 4 and RecA intein inh -1.
For Cc1ccc(-c2csc3ncnc(-n4nnc5ccccc54)c23)cc1 the results were Mtb betalactam -1, Rv3671c protease 0, Mtb FBA inh 2, UGM FP inh 1, GDH-TPI counter -5 and RecA intein inh 2.
For Cc1cccc(NC(=S)N/N=C/c2cccc([N+](=O)[O-])c2)c1 the results were Mtb betalactam -2, Rv3671c protease -12, Mtb FBA inh 2, UGM FP inh 0, GDH-TPI counter 33* and RecA intein inh 1.
Cc1oc2c(O)c(O)ccc2c(=O)c1-c1ccccc1 was read as Mtb betalactam -1, Rv3671c protease 11, Mtb FBA inh 1, UGM FP inh 4, GDH-TPI counter 27 and RecA intein inh -4.
`Nn1c(SCC(=O)Nc2ccc(OC(F)F)cc2)nnc1-c1ccco1` gave Mtb betalactam -9, Rv3671c protease -14, Mtb FBA inh -2, UGM FP inh -1, GDH-TPI counter -11 and RecA intein inh -3.
`COc1ccc2cc(C(=O)C3CCCN(C(=O)CCc4cnn(C)c4)C3)ccc2c1` (centres undefined) gave Mtb betalactam -5, Rv3671c protease -11, Mtb FBA inh 127*, UGM FP inh 1, GDH-TPI counter 8 and RecA intein inh -2.
For O=C(N/N=C/c1cnc2ccccc2n1)c1cccc(F)c1 the results were Mtb betalactam 5, Rv3671c protease 4, Mtb FBA inh -3, UGM FP inh 1, GDH-TPI counter 37* and RecA intein inh -3.
For CC(C)(C)C1CCc2sc(C(=O)NNC(=O)CCl)cc2C1 (centres undefined) the results were Mtb FBA inh 1, GDH-TPI counter -4 and RecA intein inh 67*.
`COc1ccc(CC(=O)O/N=C(\N)Cc2cccc3ccccc23)cc1OC` gave Mtb betalactam 3, Rv3671c protease -14, Mtb FBA inh 7, UGM FP inh 0, GDH-TPI counter -3 and RecA intein inh 32*.
Screening Cc1ccc(C2CC(c3ccccc3)=NN2C(=O)CSc2nnc(-c3ccc(Cl)cc3)o2)o1 (centres undefined) returned Mtb betalactam 13, Rv3671c protease -1, Mtb FBA inh 0, UGM FP inh -3, GDH-TPI counter 5 and RecA intein inh 1.
Brc1c(-c2ccc3c(c2)OCO3)nc2ncccn12 was read as Mtb betalactam 87, Rv3671c protease 8, Mtb FBA inh 3, UGM FP inh 1, GDH-TPI counter 9 and RecA intein inh -2.
Screening Cn1c(C(=O)N2CCN(C(=O)c3ccco3)CC2)cc2c(=O)n3ccccc3nc21 returned Mtb betalactam 3, Rv3671c protease -8, Mtb FBA inh active, UGM FP inh 1, GDH-TPI counter 19 and RecA intein inh -452.
Screening COc1ccc2c(c1)c(=O)oc1cc(OC(C(=O)O)c3ccccc3)ccc12 (centres undefined) returned Mtb betalactam 5, Rv3671c protease -2, Mtb FBA inh active, UGM FP inh 1, GDH-TPI counter 15 and RecA intein inh -3.
Screening COc1cc(/C=C2\C(=N)N3N=C(S(=O)(=O)CC(C)C)SC3=NC2=O)ccc1OC(=O)c1ccco1 returned Mtb betalactam 3, Rv3671c protease -6, UGM FP inh -7 and RecA intein inh 32*.
Screening O=C(CSCc1ccccc1)Nc1ccc2c(c1)C(=O)NC2=O returned Mtb betalactam -8, Rv3671c protease 5, Mtb FBA inh 0, UGM FP inh -1, GDH-TPI counter 10 and RecA intein inh 0.
`CC(=O)Nc1ccc(C=NNC(=O)c2ccc(NS(=O)(=O)c3cccs3)cc2)cc1` gave Mtb betalactam 0, Rv3671c protease -7, Mtb FBA inh 2, UGM FP inh -1 and GDH-TPI counter 59*.
`COc1ccc(-c2cc(C(F)(F)F)c(C#N)c(SCC(=O)O)n2)cc1` gave Mtb betalactam -8, Rv3671c protease 5, Mtb FBA inh 11, UGM FP inh 4 and GDH-TPI counter 4.
CCC(C)NC(=O)c1c(N)n(Cc2ccc3c(c2)OCO3)c2nc3ccccc3nc12 (centres undefined) was read as Mtb betalactam 46, Rv3671c protease -11, Mtb FBA inh 20, UGM FP inh 1, GDH-TPI counter 20 and RecA intein inh 41*.
For COc1ccc(C2CC(c3cccs3)=NN2C(=O)CSC2=NCCS2)cc1 (centres undefined) the results were Mtb betalactam 0, Rv3671c protease -5, Mtb FBA inh 11, UGM FP inh -1, GDH-TPI counter -8 and RecA intein inh 41*.
For Cc1ccc2c(c1)N(CC(=O)NCCCN1CCOCC1)C(=O)c1cccnc1O2 the results were Mtb betalactam inconclusive, Rv3671c protease -3, Mtb FBA inh 2, UGM FP inh -1, GDH-TPI counter 9 and RecA intein inh 9.
`COc1ccccc1Cn1c(-c2ccco2)nc2nc3ccccc3nc21` gave Mtb betalactam -4, Rv3671c protease -1, Mtb FBA inh 11, UGM FP inh 1, GDH-TPI counter 18 and RecA intein inh -3.
`CNc1ncc(C(=O)c2ccc(-c3ccccc3)cc2)s1` gave Mtb betalactam 4, Rv3671c protease -10, Mtb FBA inh -1, UGM FP inh 0, GDH-TPI counter 21 and RecA intein inh -2.
`CCCCn1nc2cc(C(=O)NCc3ccc(OC(F)(F)F)cc3)ccc2c1OC` gave Mtb betalactam 10, Rv3671c protease -10, Mtb FBA inh 29*, UGM FP inh -1, GDH-TPI counter 5 and RecA intein inh 1.

Source: PubChem BioAssay
